68 compounds from paper PMC4336329 (PLoS ONE, 2015) can be followed below.

Molecules are shown by their SMILES. Hit rate of the full screen: of about 310,000 compounds, about 14,000 (4.5%) showed an effect of 50% or more. Effects have a minus sign here. Many of the other results were omitted from the sample, so strong results are more common in it than they were.
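Further: peak tail current of the secondary pulse compared with the same well before compound.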

Sequence of human ether-à-go-go-related gene (hERG) potassium channel (Q12809 whole entry, looked up): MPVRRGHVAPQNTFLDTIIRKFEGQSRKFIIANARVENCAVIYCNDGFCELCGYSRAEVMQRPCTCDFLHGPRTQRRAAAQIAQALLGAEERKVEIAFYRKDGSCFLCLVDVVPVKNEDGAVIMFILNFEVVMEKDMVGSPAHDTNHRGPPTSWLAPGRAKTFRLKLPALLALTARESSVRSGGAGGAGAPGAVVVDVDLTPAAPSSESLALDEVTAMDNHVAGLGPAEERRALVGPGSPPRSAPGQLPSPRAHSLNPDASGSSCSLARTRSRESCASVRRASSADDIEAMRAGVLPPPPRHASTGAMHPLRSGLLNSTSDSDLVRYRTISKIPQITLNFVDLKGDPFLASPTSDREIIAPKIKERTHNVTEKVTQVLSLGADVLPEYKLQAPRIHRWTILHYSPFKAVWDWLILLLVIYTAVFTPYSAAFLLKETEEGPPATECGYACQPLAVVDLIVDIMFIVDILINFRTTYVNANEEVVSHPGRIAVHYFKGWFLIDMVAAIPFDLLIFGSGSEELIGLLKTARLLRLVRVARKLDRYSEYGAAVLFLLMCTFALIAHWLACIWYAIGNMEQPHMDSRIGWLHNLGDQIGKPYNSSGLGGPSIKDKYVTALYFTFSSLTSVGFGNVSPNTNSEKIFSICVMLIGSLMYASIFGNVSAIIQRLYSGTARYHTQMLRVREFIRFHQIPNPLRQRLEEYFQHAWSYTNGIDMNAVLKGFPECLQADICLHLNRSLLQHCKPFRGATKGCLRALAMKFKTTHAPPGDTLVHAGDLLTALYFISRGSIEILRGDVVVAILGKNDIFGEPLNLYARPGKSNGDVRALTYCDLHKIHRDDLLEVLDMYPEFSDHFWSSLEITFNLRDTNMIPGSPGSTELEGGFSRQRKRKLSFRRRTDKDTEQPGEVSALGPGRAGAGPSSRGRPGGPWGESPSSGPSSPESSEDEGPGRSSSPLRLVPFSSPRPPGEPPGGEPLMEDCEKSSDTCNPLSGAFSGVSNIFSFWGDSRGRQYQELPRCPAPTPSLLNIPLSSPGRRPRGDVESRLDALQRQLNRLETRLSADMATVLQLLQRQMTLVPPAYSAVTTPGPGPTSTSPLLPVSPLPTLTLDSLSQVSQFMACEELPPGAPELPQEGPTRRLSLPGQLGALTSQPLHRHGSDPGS

This test concerns the target human ether-à-go-go-related gene (hERG) potassium channel (human, UniProt Q12809). Briefly: primary screen, population patch clamp on CHO cells stably expressing hERG; higher = less effect of the substance.
Consider `C/C=C(/C)C(=O)OC1c2c(ccc3ccc(=O)oc23)OC(C)(C)C1OC(=O)/C(C)=C\C` (centres unmarked), for which the “hERG current change (%, negative = inhibition) at 10uM” value is given as -12.3%.
Under `CCOc1ccc(NS(=O)(=O)c2ccc(OC)c(NC(=O)c3ccc4c(c3)OCCO4)c2)cc1` stands -2.7%; under `Cc1ccc(Nc2nc(N)nc(CN3CCCCCC3)n2)cc1`, -72.1%.
As to `CCCCN(C(=O)c1ccc2ccccc2c1)c1c(N)n(CCCC)c(=O)[nH]c1=O`, the “hERG current change (%, negative = inhibition) at 10uM” value is listed as 8.11%.
Take `Cc1ccc(-c2nn(C)c(=O)c3ccccc23)cc1CN1CCOCC1`: the “hERG current change (%, negative = inhibition) at 10uM” value was -1.21%.
On to `COc1ccc(NC(=S)N(Cc2cccnc2)Cc2ccco2)cc1`, for which the “hERG current change (%, negative = inhibition) at 10uM” value amounted to -24.5%.
Under `Cc1sc2nc(-c3cccnc3)[nH]c(=O)c2c1-c1ccccc1` stands -4.06%.
Under `CCN(CC)C(=O)CSc1nc2c(sc(=S)n2Cc2ccco2)c(=O)n1-c1ccccc1` stands -29.4%.
`COc1cc(NC(=O)Cc2ccccc2)ccc1NC(=O)c1ccco1`: the “hERG current change (%, negative = inhibition) at 10uM” value is 18.5%.
For `CCS(=O)(=O)N1CCN(c2cnn(-c3ccccc3)c(=O)c2Cl)CC1`, the “hERG current change (%, negative = inhibition) at 10uM” value is on record as -29%.
The value for `CCOC(=O)C1CCN(C(=O)c2ccc(OC)cc2OC)CC1` was -25.5%.
Under `COc1ccccc1N1CCN(C(=O)CSc2nc3ccccc3nc2N2CCCCC2)CC1` stands 19%; under `CN1CCN(CC/C=C2/c3ccccc3Sc3ccc(S(=O)(=O)N(C)C)cc32)CC1`, -64.7%; under `O=c1cc(CN2CCN(Cc3ccc(F)cc3)C(CCO)C2)[nH]c2ccccc12` (centres unmarked), -61.2%.
The value for `O=C(CCc1nc(-c2ccccc2F)no1)NCCN1CCN(Cc2ccccc2)CC1` was -43.2%.
Turning to `CN(CC1COCCO1)C(=O)c1cc(COc2c(F)cccc2F)on1` (centres unmarked), the “hERG current change (%, negative = inhibition) at 10uM” value is on record as 6.62%.
The value for `COc1ccc(-c2cc(C)no2)cc1S(=O)(=O)NCc1cccc(C)c1` was -41.5%; that for `Cc1cc(S(=O)(=O)NCc2ccco2)c(C)cc1Cl` was 14.1%.
The value for `Cc1ccc(Cn2c(N3CCCCCC3)nc3c2c(=O)[nH]c(=O)n3C)cc1` was 0.362%.
`Cc1ccc(NC(=O)Cn2cnc3cc([N+](=O)[O-])ccc3c2=O)c(Cl)c1`: the “hERG current change (%, negative = inhibition) at 10uM” value is given as 16.4%.
The value for `CCc1cc(=O)oc2cc(OCC(=O)NCCCn3ccnc3)c(Cl)cc12` was -28.5%; that for `CCN(CC)CCN(C(=O)c1ccc(N2C(=O)CCC2=O)cc1)c1nc2cc3c(cc2s1)OCO3.Cl` was -44.6%.
Under `Cc1oc2c(C)c3oc(=O)c(CCC(=O)N4C[C@H]5C[C@@H](C4)c4cccc(=O)n4C5)c(C)c3cc2c1C` stands -51.7%; under `Cc1noc(C)c1S(=O)(=O)N1CCN(c2ccc([N+](=O)[O-])cc2)CC1`, -69%; under `CCOc1ccc(S(=O)(=O)N2CCN(CC)CC2)cc1NC(=O)c1ccccc1F`, -16.6%.
The value for `COc1ccc(-c2cc(C)no2)cc1S(=O)(=O)N1CCN(c2ccccc2F)CC1` was 3.36%; that for `CCN1CCN(c2cc(C)c3cc(NC(=O)Cc4ccc(OC)c(OC)c4)ccc3n2)CC1` was -10.5%.
Regarding `CCc1cccc(C)c1NC(=O)CCOc1ccccc1`, the “hERG current change (%, negative = inhibition) at 10uM” value is recorded as 3.79%.
The value for `CCCCN(CC)CCNC(=O)c1cc2cc3ccc(Cl)cc3nc2o1` was -72.5%; that for `CCC(Cc1c(I)cc(I)c(N)c1I)C(=O)O` (centres unmarked) was -0.155%; that for `COc1ccc(/C=C/C(=O)N/C(=C\c2ccco2)C(=O)NCCc2nc3ccccc3[nH]2)cc1` was -72.7%.
In the case of `O=c1[nH]c2ccc(NS(=O)(=O)c3ccc(Cl)cc3)cc2[nH]1`, the “hERG current change (%, negative = inhibition) at 10uM” value is reported as 15.8%.
Under `Cc1cccc(/C(N)=N/OC(=O)COc2ccc(Cl)c(C)c2)c1` stands 13.2%; under `CCCCN(C)CCNC(=O)CCn1nc(-c2ccc(Cl)cc2)ccc1=O`, -67.1%.
Under `CSc1nc2ccccc2cc1/C=C(\C#N)c1cccc(Cl)c1` stands 8.2%.
On to `CCc1ccc(OCC(=O)NNC(=O)c2cnccn2)c(Br)c1`, for which the “hERG current change (%, negative = inhibition) at 10uM” value was -5.95%.
Under `Cc1ccc(-c2nc3cnccn3c2Nc2ccc3c(c2)OCCO3)o1` stands -23.8%; under `COc1ccc(NC(=O)CNC(=O)C2CCCCC2)cc1`, 18.1%.
Under `Cc1ccc(-c2csc3ncn(CC(=O)N4CCOCC4)c(=O)c23)cc1C` stands -5.43%.
The value for `O=C(CSCc1ccc(Cl)cc1)N1CCN(Cc2ccc3c(c2)OCO3)CC1` was -48.2%; that for `C=CCN(c1ccccc1)S(=O)(=O)c1cccc(C(=O)NCC(c2ccc(F)cc2)N2CCOCC2)c1` (centres unmarked) was -29.6%; that for `CC(=O)Oc1c(Cl)c(N2CCOCC2)c(OC(C)=O)c2ccccc12` was -25.2%.
For `CCN1CCN(CCNC(=O)c2ccc(CS(=O)(=O)c3ccccc3C)o2)CC1`, the “hERG current change (%, negative = inhibition) at 10uM” value is -1.23%.
The value for `CC(NC(=S)NC1CCCCC1)C(c1cccs1)N1CCOCC1` (centres unmarked) was -0.732%; that for `CC(=O)Nc1cccc2c1OCCO2` was 6.45%; that for `O=c1[nH]c2ccccc2n1CCCOc1ccccc1` was 4.34%.
Consider `O=c1ccnc(Nc2ccc(Cl)cc2)[nH]1`, for which the “hERG current change (%, negative = inhibition) at 10uM” value is given as -10.3%.
Under `CC1(c2ccccc2Cl)NC(=O)N(CC(=O)N2CCN(S(=O)(=O)c3ccccc3)CC2)C1=O` (centres unmarked) stands 7.55%; under `Cc1ccc(C(C)C)c(OCC(=O)N2CCN(Cc3nc4cc([N+](=O)[O-])ccc4n3C)CC2)c1`, -65.8%; under `CC(=O)c1ccccc1NS(=O)(=O)c1ccc2c(c1)CC(=O)N2`, 2.66%.
Under `Cc1ccccc1NC(=O)Cc1nc(-c2ccc3ccccc3c2)cs1` stands 6.09%.
The value for `Cc1ccc(S(=O)(=O)NCc2ccc(C(=O)N3CCN(c4ccccc4)CC3)cc2)cc1` was -18.6%; that for `CC(CC(=O)Nc1ccc(S(=O)(=O)Nc2ncccn2)cc1)c1ccccc1` (centres unmarked) was 6.78%.
For the compound `COc1cccc(N2CCN(C(=S)Nc3ccccc3)CC2)c1`, the “hERG current change (%, negative = inhibition) at 10uM” value is recorded as 19%.
Under `Cc1ccc(N(CC(O)CN2CCCC2)S(=O)(=O)c2ccc(C)cc2)cc1.Cl` (centres unmarked) stands -76.4%.
Under `CSCCCN1CCCC(CO)(Cc2ccc(F)cc2)C1` (centres unmarked) stands -30.1%; under `COc1cc2[nH]c3ccccc3c2cc1C`, 2.45%.
Under `Oc1ccc(CN2CCN(Cc3ccccc3)CC2)c2cccnc12` stands -13.9%.
For `O=c1c2[nH]c3ccc(F)cc3c2ncn1CCCn1ccnc1`, the “hERG current change (%, negative = inhibition) at 10uM” value is listed as -61.1%.
The value for `CC(C)c1ccc(NC(=O)C2C3C=CC4(O3)C2C(=O)N(CCN2CCOCC2)C4C(=O)NC2CCCCC2)cc1` (centres unmarked) was 15.3%; that for `CC(C)(C)c1ccc(NC(=O)CNC2CCCc3ccccc32)cc1.Cl` (centres unmarked) was 2.24%.
The value for `COc1ccccc1NS(=O)(=O)NC(=O)c1cn(C)c2ccccc12` was 16.8%.
Take `CCOC(=O)c1c(NC(=S)Nc2ccccc2)sc2c1CCN(CCc1ccccc1)C2`: the “hERG current change (%, negative = inhibition) at 10uM” value is on record as -64.1%.
Under `CC(C)Cn1cnc2c(c1=N)C(c1ccccc1)C1=C(CC(C)(C)CC1=O)O2` (centres unmarked) stands -38.8%; under `CC(=O)Nc1ccccc1OCC(=O)NC1CCCCC1C` (centres unmarked), 8.59%.
For the compound `CCNC(=S)N1CCN(CC(=O)Nc2ccc(OC)cc2)CC1`, the “hERG current change (%, negative = inhibition) at 10uM” value was -34.3%.
The value for `CN(C)C1=NC[C@H](Cc2ccccc2)N1CCc1cccc(F)c1` was -64.1%.
The value for `Cc1ccc(/C=C/C(=O)NCCCN2CCN(CCCNC(=O)/C=C/c3ccc(C)o3)CC2)o1` was -78.3%.
